Pf Dd2 growth: P. falciparum Dd2 growth inhibitors, primary screen, SYBR Green fluorescence, single dose replicates; 94,000 compounds, 2.3% hits; 72 h; stronger effect = lower value; activity change, % at 10 µM; in the data active means activity change below about -80%; inconclusive means no clear call, values can overlap the other calls
Tcruzi prolif: T. cruzi intracellular proliferation inhibitors, primary screen, cell-based, beta-gal Tulahuen parasites, NIH3T3 host, luminescence; T. cruzi beta-gal in NIH3T3, GalScreen luminescence, 90 h; inhibition, % at 8.34 µM; 77,000 compounds, 5.9% hits; AID 624255, 2012;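 active means mean inhibition above about 93%, with at least 55% of replicates each passing it, limit read from the data, passing the limit was not always enough; inconclusive means only one of those two conditions holds; inactive means neither condition holds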
C diff growth: C. difficile growth inhibitors, primary screen, HTS. Clostridium difficile clinical isolate growth, OD600, 24 h; stronger effect = lower value. growth activity, negative = inhibition, % at 16 µg/mL (by protocol). 86,000 compounds, 0.25% hits. AID 1259249, 2017;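 active means mean growth activity at or below -80% and every replicate also at or below -80%; inconclusive means mean at or below -80% but some replicate above -80%; inactive means mean growth activity above -80%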;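 further: 0% = DMSO wells and -100% = levofloxacin 16 µg/mL wells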
The depositor's hits bear a star; ? = inconclusive; / = no result shown; ! = not confirmed by another sample. Only some compounds are listed: those with a hit (about 6.8% of all), similar ones and a draw of the others.

SMILES	Pf Dd2 growth	Tcruzi prolif	C diff growth
O=C(Nc1ccc2c(c1)[C@@H]1C[C@H](CC(=O)N3CCCCC3)O[C@@H](CO)[C@@H]1O2)C1CCOCC1	34	-31	/
C[C@@H]1CN([C@@H](C)CO)C(=O)c2cc(C#Cc3cccc(F)c3)cnc2O[C@@H]1CN(C)C(=O)C1CCCCC1	-86*	122	/
CC=Cc1ccc2n(c1=O)C[C@H]1[C@H](CO)[C@@H](C(=O)N3CCCCC3)N(Cc3ccccc3)[C@@H]21 (mixture of isomers)	-17	37	5
COc1ccc(NC(=O)N2CC(=O)N3[C@@H](CO)[C@@H](c4ccc(Br)cc4)[C@@H]3C2)cc1	10	/	8
CO[C@H]1CN(C)C(=O)c2cc(NC(=O)Nc3ccc(Cl)c(Cl)c3)ccc2OC[C@H](C)NC[C@@H]1C	-16	-56	-97*
CCCC(=O)Nc1ccc2c(c1)C(=O)N(C)C[C@@H](OC)[C@@H](C)CN(C(=O)c1ccccn1)[C@@H](C)CO2	-1	-14	/
C[C@H]1CCCCO[C@H](CN(C)Cc2ccc(Cl)c(Cl)c2)[C@@H](C)CN([C@@H](C)CO)C(=O)c2cc(NC(=O)Cc3ccccc3)ccc2O1	-85*	68	7
C[C@@H]1CN([C@@H](C)CO)C(=O)c2cccc(NC(=O)NC3CCCCC3)c2O[C@@H]1CN(C)C(=O)Nc1ccc(C(F)(F)F)cc1	-55	67	4
C[C@@H]1CCCCO[C@@H](CN(C)Cc2ccc(Cl)c(Cl)c2)[C@H](C)CN([C@H](C)CO)C(=O)c2cc(NC(=O)Nc3ccc(C(F)(F)F)cc3)ccc2O1	-86*	51	21
C[C@@H]1CN([C@@H](C)CO)C(=O)Cc2cc(NS(=O)(=O)c3cn(C)cn3)ccc2O[C@H]1CN(C)Cc1ccncc1	15	/	4
CN1[C@@H]2c3ccc(-c4ccccc4)c(=O)n3C[C@@H]2[C@@H](CO)[C@@H]1C(=O)NCCc1ccccc1	/	27	2
C[C@H]1CN([C@@H](C)CO)C(=O)c2cc(NC(=O)Nc3ccccc3)ccc2O[C@@H]1CN(C)Cc1ccc(C(=O)O)cc1	6	-33	2
Cc1noc(C)c1S(=O)(=O)Nc1ccc2c(c1)C(=O)N([C@@H](C)CO)C[C@@H](C)[C@@H](CN(C)S(=O)(=O)c1ccc(Cl)cc1)OCCCC[C@H](C)O2	-92*	61	10
O=C(C[C@H]1CC[C@@H](NC(=O)c2ccncc2)[C@@H](CO)O1)NCc1ccncn1	4	/	-2
OC[C@@H]1[C@H](c2ccc(C3=CCCCC3)cc2)[C@@H](CNC2CCCC2)N1CC1CC1	-92*	/	20
O=C(Nc1ccc(F)cc1)N1CCCCN2[C@H](CO)[C@@H](c3ccc(C#Cc4ccccc4)cc3)[C@@H]2C1	-30	73	4
COc1ccc2c3c(n(C)c2c1)[C@@H](CO)N(S(=O)(=O)c1ccc(C)cc1)CC31CCN(S(=O)(=O)c2ccc(C)cc2)CC1	-85*	/	2
Cc1ccc(S(=O)(=O)Nc2ccc3c(c2)C(=O)N([C@@H](C)CO)C[C@@H](C)[C@@H](CN(C)C(=O)Nc2cccc4ccccc24)O3)cc1	-15	3	/
C[C@@H]1CN([C@H](C)CO)C(=O)c2cccc(NC(=O)c3nc4ccccc4s3)c2O[C@@H]1CN(C)C(=O)Nc1ccc2c(c1)OCO2	-57	71	/
Cc1ccc(S(=O)(=O)N(C)C[C@@H]2Oc3cc(C4=CCCC4)ccc3S(=O)(=O)N([C@@H](C)CO)C[C@H]2C)cc1	-61	/	2
O=C(C[C@H]1CC[C@@H]2[C@H](COC[C@H](O)CN2C(=O)c2ccccc2F)O1)N1CCOCC1	1	-16	/
COc1ccc(CNC(=O)N(C)C[C@@H]2OCc3ccccc3-c3ccccc3C(=O)N([C@H](C)CO)C[C@H]2C)cc1	-12	54	-1
C[C@H]1CN([C@@H](C)CO)C(=O)c2cccc(NC(=O)c3nc4ccccc4s3)c2O[C@@H]1CN(C)C(=O)Nc1ccc(C(F)(F)F)cc1	-56	82	11
Cc1ccc(S(=O)(=O)Nc2ccc3c(c2)C(=O)N([C@@H](C)CO)C[C@@H](C)[C@H](CN(C)Cc2ccc4c(c2)OCO4)OCCCC[C@H](C)O3)cc1	-67	72	0
Fc1cccc(-c2ccc(C3[C@@H]4CN(Cc5ccccc5F)C[C@H]3N4)cc2)c1 (stereo partly specified)	-33	/	-101*
SMILES	Pf Dd2 growth	Tcruzi prolif	C diff growth
CCCN(C)C[C@@H]1OCCCC[C@H](C)Oc2ccc(NS(=O)(=O)c3ccc(C)cc3)cc2C(=O)N([C@@H](C)CO)C[C@H]1C	-94*	62	13
COc1ccc(NC(=O)Nc2ccc3c(c2)C(=O)N([C@@H](C)CO)C[C@@H](C)[C@@H](CN(C)Cc2ccc(C(F)(F)F)cc2)OCCCC[C@@H](C)O3)cc1	-83*	78	-1
C/C=C/c1ccc([C@H]2[C@@H](CO)N(CC3CC3)C23CN(C(=O)COC)C3)cc1	-5	/	-3
C[C@@H]1CCCCO[C@@H](CN(C)S(=O)(=O)c2ccc(F)cc2)[C@@H](C)CN([C@@H](C)CO)C(=O)c2cc(NC(=O)NC3CCCCC3)ccc2O1	-58	55	29
C[C@H]1CN([C@@H](C)CO)C(=O)c2c(c3ccccc3n2C)-c2ccccc2CO[C@H]1CN(C)S(=O)(=O)c1ccc([N+](=O)[O-])cc1	-89*	/	-2
C[C@H](CO)N1C[C@H](C)[C@@H](CN(C)C(=O)CCCN(C)C)OCCCC[C@H](C)Oc2ccc(NC(=O)Nc3cccc4ccccc34)cc2C1=O	5	57	0
OC[C@@H]1[C@@H](c2ccccc2)C2(CN(CCC(F)(F)F)C2)N1Cc1ccccc1	-79	/	27
C[C@H](CO)N1C[C@H](C)[C@@H](CN(C)Cc2ccc(Oc3ccccc3)cc2)Oc2ccc(NC(=O)Nc3ccc(F)cc3)cc2C1=O	-11	60	19
COCC#Cc1ccc2c(c1)O[C@H](CN(C)Cc1ccccc1)[C@H](C)CN([C@@H](C)CO)S2(=O)=O	-32	48	2
CO[C@H](CN(C)S(=O)(=O)c1ccc(F)cc1)[C@H](C)CN(C(=O)Nc1ccccc1F)[C@@H](C)CO	-5	47	/
C[C@H](CO)N1C[C@H](C)[C@H](CN(C)Cc2cncnc2)Oc2ncc(C#Cc3ccccn3)cc2C1=O	37	79	1
C[C@H](CO)N1C[C@H](C)[C@H](CN(C)Cc2ccc(C(F)(F)F)cc2)Oc2c(NS(=O)(=O)c3cccs3)cccc2C1=O	-14	78	3
COc1ccccc1NC(=O)N1CCCCN2[C@H](CO)[C@H](c3ccc(-c4cccc(C)c4)cc3)[C@H]2C1	-86*	75	-65
COc1ccc(S(=O)(=O)Nc2ccc3c(c2)C(=O)N([C@H](C)CO)C[C@@H](C)[C@@H](CN(C)S(=O)(=O)c2ccc(Cl)cc2)OCCCC[C@@H](C)O3)cc1	-89*	91	5
C[C@H]1CN([C@@H](C)CO)C(=O)c2c(c3ccccc3n2C)-c2ccccc2CO[C@@H]1CN(C)Cc1ccc(F)cc1	-83*	/	26
Cc1ccc(S(=O)(=O)N[C@H]2CC[C@H](CC(=O)NCCN3CCCCC3)O[C@H]2CO)cc1	18	24	-4
C[C@H]1CN([C@@H](C)CO)C(=O)c2cccc(N(C)C)c2O[C@@H]1CN(C)Cc1ccc(C(=O)Nc2ccccc2N)cc1	?	87	-3
